PubChem BioAssay (NCI)
The panel holds about 83,000 compounds, 20% with a hit somewhere; the sample as a whole holds those more often.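 Each cell line was grown in a 96-well plate and treated with one concentration of compound for 48 hours. Values below 10 were considered active.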 Activity calls are given as the source filed them.

Legend:
Experiment in all cases: NCI-60 one-dose screen, 48 h (100 = growth as untreated, 0 = no growth, -100 = all killed)
NCI-H23 lung = conditions: 10 µM unless noted
NCI-H226 lung = conditions: 10 µM unless noted
NCI-H322M lung = conditions: 10 µM unless noted
HOP-62 NSCLC = conditions: 10 µM unless noted
NCI-H460 lung = conditions: 10 µM unless noted
HOP-92 NSCLC = conditions: 10 µM unless noted
NCI-H522 lung = conditions: 10 µM unless noted
A549/ATCC NSCLC = conditions: 10 µM unless noted
786-0 renal = conditions: 10 µM unless noted
COLO 205 colon = conditions: 10 µM unless noted
DU-145 prostate = conditions: 10 µM unless noted
K-562 leukemia = conditions: 10 µM unless noted
MALME-3M melanoma = conditions: 10 µM unless noted
MDA-MB-231 breast = conditions: 10 µM unless noted
RXF 393 renal = conditions: 10 µM unless noted
SF-268 CNS = conditions: 10 µM unless noted
SF-295 CNS = conditions: 10 µM unless noted
SF-539 CNS = conditions: 10 µM unless noted
UACC-257 melanoma = conditions: 10 µM
M14 melanoma = conditions: 10 µM unless noted

Measured: growth

COc1cc(-c2noc(C[C@@H](NC(=O)OCc3ccccc3)C(C)C)n2)cc(OC)c1OC
inactive: NCI-H23 lung 96.9% | NCI-H226 lung 101% | NCI-H322M lung 92.3% | HOP-62 NSCLC 94.4% | NCI-H460 lung 102% | HOP-92 NSCLC 88.3% | NCI-H522 lung 92.1% | A549/ATCC NSCLC 100% | 786-0 renal 101% | COLO 205 colon 117% | DU-145 prostate 108% | K-562 leukemia 94.4% | MALME-3M melanoma 94.4% | MDA-MB-231 breast 92.1% | RXF 393 renal 102% | SF-268 CNS 97.5% | SF-295 CNS 105% | SF-539 CNS 102% | UACC-257 melanoma 98.5% | M14 melanoma 100%

O=C(N/N=C\c1ccc(Cl)cc1)c1ccc2nc(-c3ccc(Br)cc3)[nH]c2c1
inactive: NCI-H322M lung 41.3% | NCI-H522 lung 10.5% | MDA-MB-231 breast 18.2% | SF-268 CNS 11.9%
active: NCI-H23 lung -36% | NCI-H226 lung 9.5% | HOP-62 NSCLC -42.5% | NCI-H460 lung -76.4% | HOP-92 NSCLC -3.66% | A549/ATCC NSCLC -51.7% | 786-0 renal -73.7% | COLO 205 colon -33.4% | DU-145 prostate -1.02% | K-562 leukemia 2.78% | MALME-3M melanoma -59% | RXF 393 renal -46.6% | SF-295 CNS -37.8% | SF-539 CNS -5.56% | UACC-257 melanoma 3.89% | M14 melanoma -45.6%

CC(C)(C)n1nnnc1C(Nc1nccs1)c1cc2cccc3ccc4cccc1c4c32 (stereo not given)
inactive: NCI-H23 lung 100% | NCI-H322M lung 95.5% | HOP-62 NSCLC 84.9% | NCI-H460 lung 99.8% | HOP-92 NSCLC 103% | NCI-H522 lung 100% | A549/ATCC NSCLC 108% | 786-0 renal 107% | COLO 205 colon 104% | DU-145 prostate 107% | K-562 leukemia 102% | MALME-3M melanoma 97% | MDA-MB-231 breast 99.3% | RXF 393 renal 92.1% | SF-268 CNS 100% | SF-295 CNS 93.1% | SF-539 CNS 92.9% | UACC-257 melanoma 100% | M14 melanoma 106%
active: NCI-H226 lung -13%

COc1cc(NC2=C(Cl)C(=O)c3nc(C)ccc3C2=O)cc(OC)c1
inactive: NCI-H226 lung 68.6% | NCI-H322M lung 89.8% | A549/ATCC NSCLC 42.4% | SF-268 CNS 37% | SF-295 CNS 51.6%
active: NCI-H23 lung -55.6% | HOP-62 NSCLC 0.846% | NCI-H460 lung 2.02% | HOP-92 NSCLC -12.2% | NCI-H522 lung -80.6% | 786-0 renal -59.5% | COLO 205 colon -80.5% | DU-145 prostate -93% | K-562 leukemia 4.73% | MALME-3M melanoma -89.4% | MDA-MB-231 breast -28.6% | RXF 393 renal -97.2% | SF-539 CNS -30.9% | UACC-257 melanoma -92% | M14 melanoma -96%

COc1cc([C@H]2OC[C@H]3[C@@H]2CO[C@@H]3c2ccc(O)c(OC)c2)ccc1O
inactive: NCI-H23 lung 86.3% | NCI-H226 lung 86% | NCI-H322M lung 91.7% | HOP-62 NSCLC 81.2% | NCI-H460 lung 90.3% | HOP-92 NSCLC 91.8% | NCI-H522 lung 75.8% | A549/ATCC NSCLC 95.1% | 786-0 renal 101% | COLO 205 colon 86.9% | DU-145 prostate 94.8% | K-562 leukemia 99.4% | MALME-3M melanoma 106% | MDA-MB-231 breast 65.2% | RXF 393 renal 76.2% | SF-268 CNS 91.1% | SF-295 CNS 108% | SF-539 CNS 91.1% | UACC-257 melanoma 113% | M14 melanoma 102%

CCCCCCNC(=O)Oc1ccc(/C(=C(/C)c2ccc(Cl)cc2)c2ccc(OCCN3CCCC3)cc2)cc1
inactive: NCI-H23 lung 48.3% | NCI-H226 lung 83.1% | NCI-H322M lung 69.2% | HOP-62 NSCLC 65% | HOP-92 NSCLC 26% | NCI-H522 lung 65.3% | A549/ATCC NSCLC 53.4% | DU-145 prostate 69.2% | MDA-MB-231 breast 30.6% | SF-268 CNS 61.9%
active: NCI-H460 lung -57% | 786-0 renal -28.8% | COLO 205 colon -36.4% | K-562 leukemia 6.52% | MALME-3M melanoma -70.8% | RXF 393 renal 9.25% | SF-295 CNS -32.7% | SF-539 CNS -24.4% | UACC-257 melanoma -16.5% | M14 melanoma -54.3%

CCNC(=NCCCN(C)C)N/C(N)=N/c1nc2ccccc2s1
inactive: NCI-H23 lung 98.7% | NCI-H226 lung 92.7% | NCI-H322M lung 91.5% | HOP-62 NSCLC 82.4% | NCI-H460 lung 104% | HOP-92 NSCLC 58.1% | NCI-H522 lung 99.2% | A549/ATCC NSCLC 89.8% | 786-0 renal 84.6% | COLO 205 colon 78.7% | DU-145 prostate 99.5% | K-562 leukemia 65.9% | MALME-3M melanoma 97% | MDA-MB-231 breast 73.6% | RXF 393 renal 65.4% | SF-268 CNS 94.8% | SF-295 CNS 92.4% | SF-539 CNS 82.9% | UACC-257 melanoma 104% | M14 melanoma 97%

COc1cc(C(=O)c2cc(C(C)=O)c3c4ccccc4ccn23)cc(OC)c1OC
inactive: NCI-H23 lung 64.4% | NCI-H226 lung 66.8% | NCI-H322M lung 74.8% | HOP-62 NSCLC 56% | NCI-H460 lung 45.1% | HOP-92 NSCLC 26.8% | NCI-H522 lung 52% | A549/ATCC NSCLC 61.1% | 786-0 renal 70.1% | COLO 205 colon 38.6% | DU-145 prostate 94.4% | K-562 leukemia 23.9% | MALME-3M melanoma 64.6% | MDA-MB-231 breast 54.7% | RXF 393 renal 49.2% | SF-268 CNS 74.3% | SF-295 CNS 55.2% | SF-539 CNS 75.3% | UACC-257 melanoma 75.8% | M14 melanoma 58.6%

COc1ccc2c(c1)c(-c1nnc(N)nc1-c1cn(C)c3ccccc13)cn2C
inactive: NCI-H23 lung 92.4% | NCI-H226 lung 86.5% | NCI-H322M lung 90.4% | HOP-62 NSCLC 89.1% | NCI-H460 lung 99.5% | HOP-92 NSCLC 97.9% | NCI-H522 lung 85% | A549/ATCC NSCLC 95.8% | 786-0 renal 90.7% | COLO 205 colon 104% | DU-145 prostate 104% | K-562 leukemia 83.5% | MALME-3M melanoma 85.6% | MDA-MB-231 breast 91.1% | RXF 393 renal 93.2% | SF-268 CNS 101% | SF-295 CNS 99.5% | SF-539 CNS 91.8% | UACC-257 melanoma 93.8% | M14 melanoma 85.7%

Cc1cn(-c2cc(NC(=O)c3cncc(C#Cc4cnc5ccc(O[C@@H]6CCOC6)nn45)c3)cc(C(F)(F)F)c2)cn1
active: NCI-H23 lung -46.6% | NCI-H226 lung -16% | NCI-H322M lung -12.7% | HOP-62 NSCLC -12% | NCI-H460 lung -76.9% | HOP-92 NSCLC -44.6% | NCI-H522 lung -69.3% | A549/ATCC NSCLC -75.3% | 786-0 renal -88.2% | COLO 205 colon -84.9% | DU-145 prostate -86.5% | K-562 leukemia -17.6% | MALME-3M melanoma -83% | MDA-MB-231 breast -35.5% | RXF 393 renal -91.5% | SF-268 CNS -42.1% | SF-295 CNS -21.7% | SF-539 CNS -90.5% | UACC-257 melanoma -19% | M14 melanoma -96.2%

COc1ccc(/C=N\NC(=O)c2ccc3nc(-c4ccc(Br)cc4)[nH]c3c2)cc1
inactive: NCI-H23 lung 24.5% | NCI-H226 lung 64.3% | NCI-H322M lung 66.2% | NCI-H522 lung 74.6% | A549/ATCC NSCLC 23.8% | 786-0 renal 12.8% | COLO 205 colon 18.4% | DU-145 prostate 16.5% | K-562 leukemia 11.6% | MDA-MB-231 breast 48.6% | SF-295 CNS 11% | SF-539 CNS 16.4% | UACC-257 melanoma 38.7% | M14 melanoma 24.7%
active: HOP-62 NSCLC 4.06% | NCI-H460 lung -47.7% | HOP-92 NSCLC -2.97% | MALME-3M melanoma -9.02% | RXF 393 renal -17.7% | SF-268 CNS 8.61%

CC(C)(C)OC(=O)N1CCN(S(=O)(=O)/N=C2\NC(=O)NC2=C(Cl)Cl)CC1
active: NCI-H522 lung -52.4%
inactive: NCI-H23 lung 91.8% | NCI-H226 lung 105% | NCI-H322M lung 98.9% | HOP-62 NSCLC 105% | NCI-H460 lung 101% | HOP-92 NSCLC 108% | A549/ATCC NSCLC 103% | 786-0 renal 101% | COLO 205 colon 86.3% | DU-145 prostate 101% | K-562 leukemia 12.6% | MALME-3M melanoma 80.7% | MDA-MB-231 breast 80.7% | RXF 393 renal 70.8% | SF-268 CNS 97% | SF-295 CNS 102% | SF-539 CNS 99.1% | UACC-257 melanoma 96.1% | M14 melanoma 103%

O=C(CN1C(=O)CSC1=O)Nc1ccc(C(=O)/C=C/c2cc3ccccc3nc2Cl)cc1
inactive: NCI-H23 lung 68.4% | NCI-H226 lung 89.1% | NCI-H322M lung 96.1% | HOP-62 NSCLC 97.5% | NCI-H460 lung 85.7% | HOP-92 NSCLC 94.4% | NCI-H522 lung 66.9% | A549/ATCC NSCLC 78.2% | 786-0 renal 73.3% | COLO 205 colon 111% | DU-145 prostate 90.3% | K-562 leukemia 37.2% | MALME-3M melanoma 91.8% | MDA-MB-231 breast 90.4% | RXF 393 renal 17.6% | SF-268 CNS 78.8% | SF-295 CNS 77% | SF-539 CNS 79.1% | UACC-257 melanoma 75.3% | M14 melanoma 83.7%

C#C[C@]1(O)CC[C@H]2[C@@H]3CC=C4c5sc(-c6cccc(F)c6)nc5CC[C@]4(C)[C@H]3CC[C@@]21C
inactive: NCI-H23 lung 84.2% | NCI-H226 lung 83.5% | NCI-H322M lung 73.8% | HOP-62 NSCLC 91.4% | NCI-H460 lung 93.5% | HOP-92 NSCLC 113% | NCI-H522 lung 89.2% | A549/ATCC NSCLC 83.8% | 786-0 renal 65.3% | COLO 205 colon 97.9% | DU-145 prostate 99.2% | K-562 leukemia 19% | MALME-3M melanoma 95.4% | MDA-MB-231 breast 93.2% | RXF 393 renal 20.7% | SF-268 CNS 85.8% | SF-295 CNS 61.9% | SF-539 CNS 67.3% | UACC-257 melanoma 90% | M14 melanoma 82%
